Data as given in the supplement of paper PMC7830784.
Where a name gives a salt, the structure may show the parent alone.

test system: Brugia pahangi adult female; assay: IC50 motility inhibition on day 3; details: 3 days
Experimental: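 Single adult female Brugia pahangi worms in 24-well plates (RPMI-1640, 5% FBS, 37 °C) were treated with 10 µM of each compound from a 2121-drug library (4 replicates; 1% DMSO vehicle and 10 µM auranofin controls). Motility was recorded with WormAssay dark-field imaging, and % inhibition of motility on day 3 is relative to vehicle. IC50 values for selected hits come from a 6-point dilution series (30 to 0.1 µM) fitted in GraphPad Prism.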

Compound | IC50 motility inhibition on day 3
Oc1ccc(Cl)c2cccnc12 [cloxyquin] | 4.9 µM
CC(C)/N=c1\cc2n(-c3ccc(Cl)cc3)c3ccccc3nc-2cc1Nc1ccc(Cl)cc1 [clofazimine] | > 30 µM
CC(C)(C)CC(C)(C)c1ccc(OCCOCC[N+](C)(C)Cc2ccccc2)cc1 [benzethonium chloride] | 1.4 µM
Clc1ccc(C(Cn2ccnc2)OCc2ccsc2Cl)c(Cl)c1 (stereo not given) [tioconazole] | 3.18 µM
O=C(Nc1ncc([N+](=O)[O-])s1)c1ccccc1O [Tizoxanide] | 3.4 µM
Oc1c(I)cc(I)c2cccnc12 [iodoquinol] | 1.9 µM
Oc1c(I)cc(Cl)c2cccnc12 [clioquinol] | 2.61 µM
O=C(CCN1CCC(c2ccccc2)C1)c1ccc2c(c1)OCCO2 (stereo not given) [Proroxan] | 8.53 µM
Cc1cc2nc3c(=O)[nH]c(=O)nc-3n(C[C@H](O)[C@H](O)[C@H](O)CO)c2cc1C [riboflavin] | 16 µM
Cc1cc(CC(C)CC(C)(C)C)n(O)c(=O)c1 (stereo not given) [piroctone olamine] | 0.883 µM
CC(=O)OC[C@H]1O[C@@H]([S-])[C@H](OC(C)=O)[C@@H](OC(C)=O)[C@@H]1OC(C)=O.CCP(CC)CC.[Au+] [Auranofin] | 0.7 µM
C=C(CC)C(=O)c1ccc(OCC(=O)O)c(Cl)c1Cl [ethacrynic acid] | 2.6 µM
Clc1ccc(CSC(Cn2ccnc2)c2ccc(Cl)cc2Cl)cc1 (stereo not given) [sulconazole nitrate] | 4.62 µM
Cc1cc(C2CCCCC2)n(O)c(=O)c1 [ciclopirox olamine] | 0.287 µM
N=C(NCCCCCCNC(=N)NC(=N)Nc1ccc(Cl)cc1)NC(=N)Nc1ccc(Cl)cc1 [chlorhexidine] | 9.13 µM
Oc1c(Cl)cc(Cl)c2cccnc12 [chloroxine] | 0.803 µM
CC[n+]1c(-c2ccccc2)c2cc(N)ccc2c2ccc(N)cc21 [homidium bromide] | 5.43 µM
COc1cc(C)c2c(Oc3cccc(C(F)(F)F)c3)c(OC)cc(NC(C)CCCN)c2n1 (stereo not given) [Tafenoquine Succinate] | 14.1 µM
COc1cc(NC(C)CCCN)c2ncccc2c1 (stereo not given) [primaquine diphosphate] | 5.06 µM
CC(=O)Oc1ccccc1C(=O)Nc1ncc([N+](=O)[O-])s1 [nitazoxanide] | 5.78 µM

Compound | IC50 motility inhibition on day 3
Cc1cc(C(C)(C)CC(C)(C)C)ccc1OCCOCC[N+](C)(C)Cc1ccccc1 [methylbenzethonium chloride] | 3.46 µM
C1CCC(C(CC2CCCCN2)C2CCCCC2)CC1 (stereo not given) [perhexiline maleate] | 7.46 µM
CN(C)c1ccc(C(=C2C=CC(=[N+](C)C)C=C2)c2ccc(N(C)C)cc2)cc1 [gentian violet] | 0.3 µM
O=[N+]([O-])c1ccc(O)c2ncccc12 [nitroxoline] | 6.7 µM
CCCCCCCCCc1ccc(OCCOCCOCCOCCOCCOCCOCCOCCOCCO)cc1 [nonoxynol-9] | 3.24 µM
Clc1ccccc1C(c1ccccc1)(c1ccccc1)n1ccnc1 [clotrimazole] | 5.5 µM
Oc1c(Cl)cc(Cl)cc1Sc1cc(Cl)cc(Cl)c1O [bithionol] | 6.1 µM
O=C(Nc1ccc([N+](=O)[O-])cc1Cl)c1cc(Cl)ccc1O [niclosamide] | 1.17 µM
Clc1ccc(COC(Cn2ccnc2)c2ccc(Cl)cc2Cl)c(Cl)c1 (stereo not given) [miconazole nitrate] | 3.3 µM
CCCCCCCCCCCCCCCC[N+](C)(C)C [cetrimonium bromide] | 6.16 µM
O=C1C(O)=C([C@H]2CC[C@H](c3ccc(Cl)cc3)CC2)C(=O)c2ccccc21 [atovaquone] | 4.16 µM
O=C1CN(/N=C/c2ccc([N+](=O)[O-])o2)C(=O)N1 [nitrofurantoin] | 11.6 µM
CCCCCCCCCCCCCCCC[N+](C)(C)CCN(Cc1ccc(OC)cc1)c1ncccn1 [thonzonium bromide] | 1.07 µM
CCCCC(CC)COC(=O)CC(C(=O)OCC(CC)CCCC)S(=O)(=O)O (stereo not given) [docusate sodium] | 0.294 µM
COC(=O)C1=C(C)NC(C)=C(C(=O)OC(C)C)C1c1cccc2nonc12 (stereo not given) [isradipine] | 2.75 µM
Cc1cc(/C=C/c2ccc3cc(N(C)C)ccc3[n+]2C)c(C)n1-c1ccccc1 [pyrvinium pamoate] | < 0.1 µM
CCCCCCCCCCCCC[N+](C)(C)Cc1ccccc1 [benzalkonium chloride] | 1.9 µM
CCCCCCCCNC(C)C(O)c1ccc(SC(C)C)cc1 (stereo not given) [suloctidil] | 3.66 µM
Clc1ccc(COC(Cn2ccnc2)c2ccc(Cl)cc2Cl)cc1 (stereo not given) [econazole nitrate] | 3.97 µM
C[n+]1cc2c3c(ccc2c2ccc4cc5c(cc4c21)OCO5)OCO3 [Sanguinarine chloride] | 6.08 µM
